Reference: PubChem BioAssay (Tox21)
“And” between values parts separate entries of the source, which are not always exact repeats. Equal entries are not always repeated. Inconclusive results are not listed. A call without a number means that no potency is given here. More than one record can exist for a structure, and the calls need not agree. The source made the active and inactive calls. Calls follow the shape of the full dose curve.

Test system: not listed separately
Test: Nuclear factor erythroid 2-related factor 2/antioxidant responsive element (Nrf2/ARE) small molecule agonists: luciferase reporter gene qHTS assay in human keratinocytes (AID 1919969)
Conditions: KeratinoSens HaCaT ARE-luciferase, luminescence, 24 h; series mostly up to 92.4 µM
Also: nearly all actives have a fitted effect of over 35% in size.
Potency is read from the fitted curve at half-maximal effect.

| SMILES | Potency | activity, positive = activation |
| --- | --- | --- |
| CCCCCCCCCCCCOCC1CO1 (stereo not drawn) | 46.3 µM (active) | – |
| CCC/C=C/C=O | inactive | – |
| CCCCC(CC)COC(C)=O (stereo not drawn) | inactive | – |
| NC[C@H](O)c1ccc(O)c(O)c1 | inactive | – |
| CC/C=C\C/C=C\C/C=C\CCCCCCCC(=O)O | 60.6 µM (active) and 54.5 µM (active) | – |
| OCCNCCO | inactive | – |
| CCCCC(CC)COP(=O)(O)OCC(CC)CCCC (stereo not drawn) | inactive | – |
| OC[C@H]1O[C@@H]2O[C@H]3[C@H](O)[C@@H](O)[C@@H](O[C@H]4[C@H](O)[C@@H](O)[C@@H](O[C@H]5[C@H](O)[C@@H](O)[C@@H](O[C@H]6[C@H](O)[C@@H](O)[C@@H](O[C@H]7[C@H](O)[C@@H](O)[C@@H](O[C@H]1[C@H](O)[C@H]2O)O[C@@H]7CO)O[C@@H]6CO)O[C@@H]5CO)O[C@@H]4CO)O[C@@H]3CO | inactive | – |
| O=c1[nH]cnc2[nH]ncc12 | inactive | – |
| Oc1ccc2cc(SSc3ccc4cc(O)ccc4c3)ccc2c1 | 68.7 µM (active) and 68.6 µM (active) | – |
| O=C(O)c1ccc(C(=O)O)c(C(=O)O)c1 | inactive | – |
| O=C1c2ccccc2CCc2ccccc21 | inactive | – |
| CCN(CC)c1ccc(C(=O)c2ccccc2C(=O)O)c(O)c1 | inactive | – |
| Clc1ccc2c(c1)C(N1CCNCC1)=Nc1ccccc1O2 | inactive | – |
| C=CC(=O)NCOCCCC | inactive | – |
| N[C@@H](Cc1c[nH]c2ccc(O)cc12)C(=O)O | inactive | – |
| O=[N+]([O-])c1ccc2nc[nH]c2c1 | inactive | – |
| CN=C(NC#N)NCCSCc1nc[nH]c1C | inactive | – |
| O=C(O)c1ccccc1C(c1ccc(O)cc1)c1ccc(O)cc1 | inactive | – |
| CN(Cc1cnc2nc(N)nc(N)c2n1)c1ccc(C(=O)N[C@@H](CCC(=O)O)C(=O)O)cc1 | inactive | – |

| SMILES | Potency | activity, positive = activation |
| --- | --- | --- |
| CCCCCCCCCCCCCC[P+](CCCC)(CCCC)CCCC | inactive | – |
| CC1COc2ccccc2N1C(=O)C(Cl)Cl (stereo not drawn) | 21.6 µM (active) | – |
| OC1CCCC1 | inactive | – |
| C[C@]12CCC(=O)C=C1CC[C@@H]1[C@@H]2[C@@H](O)C[C@@]2(C)[C@H]1CC[C@]2(O)C(=O)CO | inactive | – |
| S=C(NC1CCCCC1)NC1CCCCC1 | 15.1 µM (active) | – |
| CC(C)c1ccc(S(=O)(=O)O)cc1 | inactive | – |
| CC(C)CC(C)O (stereo not drawn) | inactive | – |
| C[N+](C)(C)CCO | inactive | – |
| OCC(CO)(CO)CO | inactive | – |
| CC1(C)O[C@@H]2C[C@H]3[C@@H]4C[C@H](F)C5=CC(=O)C=C[C@]5(C)[C@@]4(F)[C@@H](O)C[C@]3(C)[C@]2(C(=O)CO)O1 | inactive | – |
| CC(C)OC(=O)C(C)(C)Oc1ccc(C(=O)c2ccc(Cl)cc2)cc1 | 61.1 µM (active) and inactive | – |
| CCCCCCCCCCCC(=O)N(C)CC(=O)O | – | 0.794% [at 8.39 µM] (inactive) |
| O=C(COc1ccc(Cl)cc1)N1CCN(Cc2ccc3c(c2)OCO3)CC1 | inactive | – |
| CCC(=O)O[C@H]1[C@H](O[C@@H]2[C@@H](C)[C@H](O[C@H]3C[C@@](C)(OC)[C@@H](O)[C@H](C)O3)[C@@H](C)C(=O)O[C@H](CC)[C@@](C)(O)[C@H](O)[C@@H](C)C(=O)[C@H](C)C[C@@]2(C)O)O[C@H](C)C[C@@H]1N(C)C | inactive | – |
| O=C1OC2(c3ccccc31)c1cc(Br)c(O)c(Br)c1Oc1c2cc(Br)c(O)c1Br | inactive | – |
| Cc1cc(OCCOCC[N+](C)(C)Cc2ccccc2)ccc1C(C)(C)CC(C)(C)C | inactive | – |
| NCCNCCNCCNCCN | inactive | – |
| CC(=O)OC1CC(C)OC(C)O1 (stereo not drawn) | inactive | – |
| O=C1CC2(CCCC2)CC(=O)N1CCCCN1CCN(c2ncccn2)CC1 | inactive | – |

Molecular target: Gonadotropin-releasing hormone receptor (Homo sapiens) (UniProt P30968)
Test: Human gonadotropin-releasing hormone receptor (GnRHR) small molecule agonists, calcium flux assay in GnRHR-HEK293 cells (AID 1920063)
Conditions: calcium flux fluorescence, agonist mode; series mostly up to 57.6 µM
In short: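 Calcium-dye fluorescence, Ex/Em=480/540, recorded every 1 sec over 3 min after compound addition to GnRHR-HEK293 cells. Cells had been seeded 18 hours earlier and dye-loaded for 1 hour at 37 C. Fifteen concentrations, triplicates.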

Gonadotropin-releasing hormone receptor (Homo sapiens), sequence (P30968 whole entry, looked up): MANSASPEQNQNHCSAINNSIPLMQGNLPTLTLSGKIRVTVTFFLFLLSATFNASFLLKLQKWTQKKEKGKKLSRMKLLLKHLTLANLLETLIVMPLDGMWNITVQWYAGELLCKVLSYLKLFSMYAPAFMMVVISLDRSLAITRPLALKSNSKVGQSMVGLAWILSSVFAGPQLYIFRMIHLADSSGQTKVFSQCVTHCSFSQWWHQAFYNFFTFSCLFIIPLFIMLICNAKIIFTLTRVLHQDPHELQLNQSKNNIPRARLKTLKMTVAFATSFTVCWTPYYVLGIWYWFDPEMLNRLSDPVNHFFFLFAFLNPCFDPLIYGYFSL

| SMILES | Potency |
| --- | --- |
| CCCCCCCCCCCCOCC1CO1 (stereo not drawn) | inactive |
| CCC/C=C/C=O | inactive |
| CCCCC(CC)COC(C)=O (stereo not drawn) | inactive |
| NC[C@H](O)c1ccc(O)c(O)c1 | 19 µM (active) |
| CC/C=C\C/C=C\C/C=C\CCCCCCCC(=O)O | inactive |
| OCCNCCO | inactive |
| CCCCC(CC)COP(=O)(O)OCC(CC)CCCC (stereo not drawn) | inactive |
| OC[C@H]1O[C@@H]2O[C@H]3[C@H](O)[C@@H](O)[C@@H](O[C@H]4[C@H](O)[C@@H](O)[C@@H](O[C@H]5[C@H](O)[C@@H](O)[C@@H](O[C@H]6[C@H](O)[C@@H](O)[C@@H](O[C@H]7[C@H](O)[C@@H](O)[C@@H](O[C@H]1[C@H](O)[C@H]2O)O[C@@H]7CO)O[C@@H]6CO)O[C@@H]5CO)O[C@@H]4CO)O[C@@H]3CO | inactive |
| O=c1[nH]cnc2[nH]ncc12 | inactive |
| Oc1ccc2cc(SSc3ccc4cc(O)ccc4c3)ccc2c1 | inactive |
| O=C(O)c1ccc(C(=O)O)c(C(=O)O)c1 | inactive |
| O=C1c2ccccc2CCc2ccccc21 | inactive |
| CCN(CC)c1ccc(C(=O)c2ccccc2C(=O)O)c(O)c1 | inactive |
| Clc1ccc2c(c1)C(N1CCNCC1)=Nc1ccccc1O2 | inactive |
| C=CC(=O)NCOCCCC | inactive |
| N[C@@H](Cc1c[nH]c2ccc(O)cc12)C(=O)O | inactive |
| O=[N+]([O-])c1ccc2nc[nH]c2c1 | inactive |
| CN=C(NC#N)NCCSCc1nc[nH]c1C | inactive |
| O=C(O)c1ccccc1C(c1ccc(O)cc1)c1ccc(O)cc1 | inactive |
| CN(Cc1cnc2nc(N)nc(N)c2n1)c1ccc(C(=O)N[C@@H](CCC(=O)O)C(=O)O)cc1 | inactive |

| SMILES | Potency |
| --- | --- |
| CCCCCCCCCCCCCC[P+](CCCC)(CCCC)CCCC | inactive |
| CC1COc2ccccc2N1C(=O)C(Cl)Cl (stereo not drawn) | inactive |
| OC1CCCC1 | inactive |
| C[C@]12CCC(=O)C=C1CC[C@@H]1[C@@H]2[C@@H](O)C[C@@]2(C)[C@H]1CC[C@]2(O)C(=O)CO | inactive |
| S=C(NC1CCCCC1)NC1CCCCC1 | inactive |
| CC(C)c1ccc(S(=O)(=O)O)cc1 | inactive |
| CC(C)CC(C)O (stereo not drawn) | inactive |
| C[N+](C)(C)CCO | inactive |
| OCC(CO)(CO)CO | inactive |
| CC1(C)O[C@@H]2C[C@H]3[C@@H]4C[C@H](F)C5=CC(=O)C=C[C@]5(C)[C@@]4(F)[C@@H](O)C[C@]3(C)[C@]2(C(=O)CO)O1 | inactive |
| CC(C)OC(=O)C(C)(C)Oc1ccc(C(=O)c2ccc(Cl)cc2)cc1 | inactive |
| CCCCCCCCCCCC(=O)N(C)CC(=O)O | inactive |
| O=C(COc1ccc(Cl)cc1)N1CCN(Cc2ccc3c(c2)OCO3)CC1 | inactive |
| CCC(=O)O[C@H]1[C@H](O[C@@H]2[C@@H](C)[C@H](O[C@H]3C[C@@](C)(OC)[C@@H](O)[C@H](C)O3)[C@@H](C)C(=O)O[C@H](CC)[C@@](C)(O)[C@H](O)[C@@H](C)C(=O)[C@H](C)C[C@@]2(C)O)O[C@H](C)C[C@@H]1N(C)C | inactive |
| O=C1OC2(c3ccccc31)c1cc(Br)c(O)c(Br)c1Oc1c2cc(Br)c(O)c1Br | 31.4 µM (active) and 14.2 µM (active) and 15.1 µM (active) |
| Cc1cc(OCCOCC[N+](C)(C)Cc2ccccc2)ccc1C(C)(C)CC(C)(C)C | 38.7 µM (active) |
| NCCNCCNCCNCCN | inactive |
| CC(=O)OC1CC(C)OC(C)O1 (stereo not drawn) | inactive |
| O=C1CC2(CCCC2)CC(=O)N1CCCCN1CCN(c2ncccn2)CC1 | inactive |
